# Compound activity (PubChem)
# Sampled rows, rich in hits. Any-hit rate of the full collection: about 17%.
# TDP1 cell CPT = growth inhibition of DT40 Tdp1-/-;hTDP1 cells with camptothecin (screen for TDP1 inhibitors) | chicken DT40 Tdp1-/-;hTDP1 cells + 20 nM CPT, ATP luminescence, 48 h | Potency, µM (titrated, usually from 46.2 µM), for inactives: top-dose activity change, negative = growth inhibition, most hits filed as inhibitors | AID 686979 | hit rate 12% among 420,000; note: % is set by controls: 0 for no effect and ±100 for the full control effect; nearly all actives have a fitted effect of over 55% in size
#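 Cell growth measured by CellTiter-Glo luminescence after a minimum 48 h, 37 C compound exposure with 20 nM CPT in Tdp1-knockout DT40 cells stably expressing hTDP1, seeded 400/well; qHTS titration format.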
# HT1080 IDH1KD tx = HT-1080 IDH1 knockdown cell toxicity (counter line); Potency, µM (doses to about 46.1 µM), for the others: top-dose activity, negative = toxicity, actives largely listed as cytotoxic; hit rate 2% among 360,000; AID 686971; HT-1080 IDH1 knockdown viability, ATP luminescence, 48 h;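 note: 0% = DMSO wells and -100% = cell-free medium wells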
#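 IDH1KD HT-1080 cells, 750/well, RPMI + 5% FBS; compound pinned after 2 h settling; 48 h, 37 °C; CellTiter-Glo luminescence; % activity normalised to DMSO and no-cell wells; curves fitted, classed by r2 and efficacy.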
# HT1080NT lethal = kills 2HG-producing HT-1080-NT fibrosarcoma cells; HT-1080-NT fibrosarcoma viability, CellTiter-Glo ATP luminescence, 48 h; Potency, µM (series often up to 46.1 µM), inactives show at the top dose activity, negative = less viability, most hits filed as cytotoxic; hit rate 1.6% among 360,000; AID 686970;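 note: NT is the 2HG producing partner of a matched IDH1 knockdown line; 0% = DMSO-treated cells and -100% = media-only wells without cells; nearly all actives have a fitted effect of over 55% in size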
#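 Viability by CellTiter-Glo luminescence after 48 h compound exposure at 37C of HT-1080-NT cells (750/well, RPMI, 5% FBS). % activity scaled between DMSO wells and medium-only wells, then curve-fitted and categorized by curve class.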
# DT40 TDP1 no CPT = qHTS for Inhibitors of human tyrosyl-DNA phosphodiesterase 1 (TDP1): qHTS in cells in absence of CPT | DT40 Tdp1-/- hTDP1 cells, no CPT, ATP luminescence, 48 h | Potency, µM (series often up to 46.2 µM), for inactives: at the top dose activity change, negative = growth inhibition, actives largely listed as inhibitors | hit rate 15% among 420,000 | AID 686978, 2013; note: % is set by controls: 0 for no effect and ±100 for the full control effect; nearly all actives have a fitted effect of over 55% in size
#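 Chicken DT40 Tdp1-/- cells complemented with human TDP1, screened without camptothecin (DMSO vehicle only), 400 cells/well. Compounds pin-transferred, cells incubated at 37 °C for at least 48 hr. Growth read as ATP-dependent luminescence (CellTiter-Glo, 30 min at RT).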
# HepG2 tox = counter-screen for TGF-b inhibitors: cytotoxicity in HepG2 cells | HepG2 CAGA-GFP viability, ATP luminescence, 18 h | Potency, µM (titrated, usually from 46.1 µM), for inactives: top-dose activity change, negative = cytotoxicity, hits mostly cytotoxic | hit rate 0.76% among 410,000 | AID 588856
#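 HepG2 CAGA-GFP cells (1000/well, DMEM with 1% FBS) received compound, then TGF-beta at 500 pg/mL final, and were incubated 18 hours at 37 degrees C. Viability was read by CellTiter-Glo luminescence. Media-only wells were set as complete cell-killing and DMSO as no toxicity.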
# TGFb SMAD3 inh = TGF-b pathway inhibition; AID 588855; HepG2 CAGA-GFP TGF-b/SMAD3 reporter, GFP fluorescence, 18 h; TGF-beta stimulated, 500 pg/mL final; hit rate 1.2% among 410,000; Potency, µM (top dose mostly 46.1 µM), inactives show top-dose activity, negative = inhibition, hits mostly inhibitors; note: % is set by controls: 0 for no effect and ±100 for the full control effect; nearly all actives have a fitted effect of over 65% in size
#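 GFP signal (ex488/em500-530) from TGF-beta-stimulated HEPG2 CAGA-GFP cells, 500 pg/mL final, 18 h at 37 degrees C in DMEM plus 1% FBS, normalized to unstimulated and DMSO-stimulated controls.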
# Active calls of the source: *; u = inconclusive; x = no result shown; [ ] = dose if it differs, or a comment. Calls come from the whole dose curve; as a rule, active = well fitted curve in the direction sought with a large enough effect; inconclusive = small, poorly fitted or top-dose-only effect, or another doubt; inactive = no such curve, though single readings can be large; an effect the other way counts as inactive or inconclusive. Potency is the fitted concentration of half-maximal effect.
SMILES,TDP1 cell CPT,HT1080 IDH1KD tx,HT1080NT lethal,DT40 TDP1 no CPT,HepG2 tox,TGFb SMAD3 inh
Cc1cnc(NC(=O)c2cc3c(C)nn(-c4ccccc4)c3s2)s1,u,u,11µM*,u,-10%,-8%
CCCn1c2ccccc2c2cnn(CC(=O)NC3CCN(Cc4ccccc4)CC3)c(=O)c21,16µM*,7%,-1%,u,-14%,1%
COc1ccc(N=C2C(=Nc3ccc(OC)cc3)N(c3ccc(N(C)C)cc3)C(=S)N2c2ccc(OC)cc2)cc1,0.65µM*,u,u,1µM*,2%,-6%
O=C(Nc1ccc2nn(-c3ccccc3)nc2c1)c1cccnc1,u,0%,1%,16µM*,-23%,-7%
CCOc1ccc(-c2cc(NC(=O)c3c(F)cccc3F)c(C(=O)O)s2)cc1,-25%,-18%,-7%,21µM*,-9%,-3%
Nc1ccc(/C=C/c2nc3ccccc3s2)cc1,11µM*,x,x,13µM*,-13%,0%
CC(C)n1cc(CNC(=O)C2CCC(=O)N(Cc3ccccc3F)C2)cn1 (stereo not drawn),11%,14%,5%,1%,-4%,-8%
O=C1CCC[C@@H]2Cc3nc4ccc(O)cc4cc3[C@@H]3CCN1[C@H]23,10%,11%,22%,4%,5%,2%
COC(=O)c1ccc(/C=N/n2c(C)nc3ccccc3c2=O)cc1,-12%,8%,0%,u,-20%,u
CC(C)c1ccc(-c2noc(SCC(=O)N3CCCCC3)n2)cc1,u,x,x,12µM*,-14%,1%
Cc1cc(C)n2nc(C(=O)OCC(=O)N(C)C3CCS(=O)(=O)C3)nc2n1 (stereo not drawn),8%,12%,16%,7%,2%,6%
COc1ccc2nc(NC(=O)CCc3cc(OC)c(OC)c(OC)c3)sc2c1,u,0%,-1%,21µM*,-5%,-8%
O=C(N/N=C\C=C\c1ccco1)C1COc2ccccc2O1 (stereo not drawn),2.6µM*,u,u,10µM*,5%,u
CCc1ccc(NC(=O)C(CC)n2nnc(C(=O)OC)c2C(=O)OC)cc1 (stereo not drawn),-1%,x,x,-17%,-18%,-21%
CN(C)N1C(N)=C(C#N)C(c2cccc3ccccc23)C2=C1CC(c1ccccc1)CC2=O (stereo not drawn),8.2µM*,u,u,7.3µM*,-28%,u
COc1ccc(Cl)cc1N1C(=O)C2CCCN2C1c1ccc(F)cc1 (stereo not drawn),-9%,-2%,-4%,-8%,-9%,8%
COc1ccc(-c2nnc(SCC(=O)O)n2Cc2ccccc2)cc1,2%,11%,8%,2%,6%,19%
Fc1ccc2cc(-c3ccccc3F)ncc2c1,-6%,4%,4%,-21%,-30%,-18%
O=C(Nc1nc2nc(-c3ccccc3)cc(-c3ccccc3)n2n1)c1ccco1,23µM*,26µM*,u,23µM*,-22%,-5%
C[C@@H]1CCCCO[C@H](CN(C)S(=O)(=O)c2ccccc2)[C@@H](C)CN([C@H](C)CO)C(=O)c2cc(NC(=O)Cc3ccccc3)ccc2O1,21µM*,-5%,4%,u,-16%,19%
C=CCN1C(C(=O)c2ccccc2)=C(OC(=O)COc2ccccc2)c2ccccc2S1(=O)=O,u,u,u,u,-24%,0%
Cc1cccc(CCNC(=O)CNS(=O)(=O)c2ccc3nc(C)sc3c2)c1,-9%,3%,-2%,4%,-2%,-6%
CN(C)c1nc2c(N)ncnc2n1C1OC(CO)C(O)C1O (stereo not drawn),4%,27%,9%,3%,18%,-1%
CC(=O)Nc1ccc(S(=O)(=O)N2CCC(c3nnc(-c4ccc(C)cc4)o3)CC2)cc1,u,2%,12%,21µM*,-50%,u
COc1ccc(C(=O)Cn2cc([N+](=O)[O-])nc2C)cc1,-15%,12%,2%,11%,6%,0%
SMILES,TDP1 cell CPT,HT1080 IDH1KD tx,HT1080NT lethal,DT40 TDP1 no CPT,HepG2 tox,TGFb SMAD3 inh
O=C(N/N=C/c1ccsc1)c1cc2ccccc2o1,7%,3%,3%,-3%,5%,5%
COC(=O)c1ccc(NC(=O)CCS(=O)(=O)c2ccc3c(c2)NC(=O)C(C)S3)cc1 (stereo not drawn),u,-2%,-2%,u,-9%,3%
C(=Nc1ccc2ccccc2n1)c1cccnc1,u,x,x,-11%,-14%,-4%
CCN(Cc1cccc(F)c1)C(=O)c1ccc2ccccc2n1,-29%,-3%,-10%,u,-13%,3%
COc1ccc(C(C)(C)NC(=O)C2CCC(=O)N(C3CCCC3)C2)cc1OC (stereo not drawn),8%,13%,0%,-3%,-7%,0%
Cc1cc(C)n(-c2cccc3cccnc23)n1,-2%,25%,0%,-13%,-9%,-8%
C=C(C)Cn1c(SCC(=O)N/N=C/c2c(O)ccc3ccccc23)nc2ccccc2c1=O,7.3µM*,-3%,-6%,6.5µM*,-48%,u
CCC1CN(C(=O)NCc2cccc(OC)c2)c2ccccc2O1 (stereo not drawn),u,-5%,1%,15µM*,-5%,u
N#Cc1c(-c2ccccc2)nc2n(c1=O)CCS2,-10%,2%,2%,4%,0%,-6%
C(=C\c1ccnc2ccccc12)/c1ccc2c(c1)OCO2,u,x,x,u,-4%,8%
COc1ccc(OC)c(NC(=O)CN(c2ccc(C)cc2)S(=O)(=O)c2c(C)noc2C)c1,u,-11%,-21%,u,-26%,4%
Cc1ccc(C)c(N2C(=O)N(Cc3ccccc3C)c3ccccc3S2(=O)=O)c1,18µM*,x,x,29µM*,-11%,-23%
O=C(Cn1c(=O)oc2ccccc21)Nc1ccccc1C(F)(F)F,u,-2%,0%,6.5µM*,-3%,3%
CCOC(=O)c1c(C)nc(C)c(C(=O)OCC)c1-c1ccccc1,-6%,-13%,5%,2%,0%,0%
CC(C)CNS(=O)(=O)c1ccc(CCC(=O)NCc2ccncc2)cc1,-4%,-1%,-8%,-1%,-8%,-16%
Cn1cc([N+](=O)[O-])c(C(=O)Nc2cc(Oc3cccnc3)cc([N+](=O)[O-])c2)n1,-18%,18µM*,21µM*,u,-83%,13µM*
